Among all 360,000 compounds or so, about 2,700 (0.75%) were called active. What follows is part of a selection rich in actives, with near analogues and random picks from the rest. A number with no mark means an inactive call. No stated cut-off is given here; in the data, active means inhibition above about 4.5%; inactive means the rest.
The molecules below were run on Methionine sulfoxide reductase A (Bos taurus) (assay: inhibition of methionine sulfoxide reductase A – biochemical, absorbance, bovine, HTS, primary screen (AID 651718;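 further: 0% = vehicle wells with enzyme and 100% = reference inhibitor wells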)). Conditions: purified bovine MsrA, absorbance read-out; at 15.5 µM; stronger effect = higher value.
In the case of CCOC(=O)/C(C#N)=C\c1c(C)cc(C)c(COC(C)=O)c1C, the inhibition was 0.74%. Cc1ccc2nc(SCc3nnc(-c4ccccc4[N+](=O)[O-])o3)c(C#N)cc2c1 was tested, and the inhibition was -0.69%. CN(C)C(=O)N1CCN(C(=O)[C@@H](Cc2ccccc2)NC(=O)[C@H]2O[C@@H](n3ccc(N)nc3=O)[C@H](O)[C@@H]2O)CC1 gave an inhibition of 0.17%. COc1cc(C2CC(=O)N3CN(Cc4ccccc4)CSC3=C2C#N)ccc1OCc1ccccc1 (stereo unspecified) was tested, and the inhibition was 0.9%. In the case of Cc1ccc(C)c(CN2CCC(CNC(=O)C3CCCN(c4ncnc5c4nc4n5CCCCC4)C3)CC2)c1 (stereo unspecified), the inhibition was 1.23%. For COc1ccccc1-c1n[nH]nc1C1=CC(=O)CC(C)(C)C1, the inhibition was 2.39%. C=CCOCCN(C)C1=NS(=O)(=O)c2ccccc21 was tested, and the inhibition was 0.32%. CS(=O)(=O)c1ccc2nc(NC(=O)c3ccc(Cl)nc3)sc2c1 was tested, and the inhibition was 4.77% (active). Molecule C=CC[C@]12C[C@@]3(O[C@H](c4ccc(C(F)(F)F)cc4)N=C3C[C@H](c3ccc(OC)cc3)[C@H]1C)N(C1CCN(Cc3ccccc3)CC1)C2=O has an inhibition of 0.32%. In the case of CCN(CC)C(=O)c1sc(NC(=O)c2ccco2)c(C#N)c1C, the inhibition was 4.94% (active). Molecule Cc1ccc(C)c2[nH]c(=O)c(CN(Cc3cccnc3)C(=S)NCc3ccco3)cc12 has an inhibition of 0.59%. In the case of CNC(=S)N/N=C/c1ccc(N2CCOCC2)s1, the inhibition was 3.27%. COc1ccc(/C=C2/CCCc3ccccc3C2=O)cc1 gave an inhibition of 0.69%. O=C1N/C(=N\N=C\c2ccco2)SC1Cc1ccc(F)cc1 (stereo unspecified) gave an inhibition of 2.66%. For COCCN(C(=O)C(C)C)c1nnc(-c2ccc(C(C)(C)C)cc2)s1, the inhibition was -0.05%. O=C(O)CC1S/C(=N\N=C/c2ccccc2O)N(c2ccc(O)cc2)C1=O (stereo unspecified) was tested, and the inhibition was 4.57% (active). For COC(=O)C1=C(C)N(Cc2ccc(C(F)(F)F)cc2)C(=NCc2ccccc2)NC1c1ccccc1C(F)(F)F (stereo unspecified), the inhibition was 2.37%. Molecule O=S(=O)(c1cccs1)N1CCCc2nc(-c3ccc(Br)cc3)ccc21 has an inhibition of 0.56%. CC(C)CC(CC(C)C)=NNC(=O)c1ccc(CSc2nncn2C)cc1 showed an inhibition of -0.77%. O=C(CSc1nnc(-c2cccnc2)n1Cc1ccco1)c1ccc(Cl)c(Cl)c1 was tested, and the inhibition was -1.02%. Cc1nc2ccccn2c(=O)c1NC(=O)c1ccc(Br)o1 was tested, and the inhibition was 2.43%. Work on Cc1nc2ccccc2n1C(=O)N1CCOCC1 yielded an inhibition of -0.3%. In the case of COC(=O)Cc1nnn2c1[C@H](C)[C@H](c1ccccc1[N+](=O)[O-])OCC2, the inhibition was 0.24%. With Cc1ccc(S(=O)(=O)N(C)c2ccc(OCC(=O)OCc3ccc(C#N)cc3)cc2)cc1 the inhibition was 7.12% (active). For COc1ccc(C2=NS(=O)(=O)N(C)C(C(=O)NC(C)c3ccccc3)=C2)cc1 (stereo unspecified), the inhibition was 4.29%. CC(=O)C1=C(C)NC(C)=C(C(C)=O)C1c1cn(-c2ccccc2)nc1-c1cccs1 gave an inhibition of 1.65%. Work on CCOc1cc(/C=C2\C(=N)N3N=C(C)SC3=NC2=O)ccc1OCCOc1ccccc1 yielded an inhibition of -1.53%. COc1cc(Nc2nc3ccc(Cl)cc3n3cnnc23)cc(OC)c1OC showed an inhibition of -1.86%. CC(=O)C1=C(O)C(=O)N(c2cccnc2)C1c1ccc([N+](=O)[O-])cc1 (stereo unspecified) showed an inhibition of 3.72%. Cc1ccc(/C=N/NC(=S)NC2CCCCC2)o1 was tested, and the inhibition was 4.73% (active). Molecule CCOc1cc(/C=N/NC(=O)c2ccncc2)cc(Br)c1O has an inhibition of 2.43%. Cc1cc2c(C)nc(N/N=C/c3ccccc3)nc2o1 showed an inhibition of 3.05%. Work on CC(C)(C)C(c1nc2ccccc2[nH]1)n1c(Cc2csc3ccccc23)nc2ccccc21 (stereo unspecified) yielded an inhibition of -0.41%. In the case of O=C(O)c1ccccc1NC(=S)NC(NC(=O)c1ccccc1[N+](=O)[O-])C(Cl)(Cl)Cl (stereo unspecified), the inhibition was 0.38%. With CC1CCN(C(=O)c2ncn3c2C(=O)N[C@@H](C)C3)CC1 the inhibition was 0.14%. With Cc1nnsc1C(=O)N/N=C/c1cccc(C(F)(F)F)c1 the inhibition was -1.17%. For CCN(CC)CCCC(C)n1c2nc(=O)[nH]c(=O)c-2nc2cc(Cl)ccc21 (stereo unspecified), the inhibition was 14.4% (active). COc1cccc(C2=CC(=O)C[C@H](c3ccc(F)cc3)C2)c1OC was tested, and the inhibition was 6.7% (active). Molecule COC(=O)C1=C(C)N(Cc2ccc(F)cc2)C(=S)NC1c1cccc(Cl)c1 (stereo unspecified) has an inhibition of 0%. In the case of CCC(Cc1ccccc1)NS(=O)(=O)c1ccc2c(c1)NC(=O)CS2 (stereo unspecified), the inhibition was -0.21%. Molecule CCCCOC(=O)CCCc1ccc([N+](=O)[O-])cc1[N+](=O)[O-] has an inhibition of 4.36%. With O=C(O)c1ccc(N/N=C/c2ccc3ncccc3c2)cc1 the inhibition was 5.15% (active). Work on Cc1ccc(S(=O)(=O)N(C)c2ccc(OCC(=O)OCC(=O)N(CC#N)c3ccccc3)cc2)cc1 yielded an inhibition of 0.73%. COc1cccc(CNC(=O)[C@H]2CCCN2C(=O)[C@H]2CCCN2C(=O)C2CCCCC2)c1 showed an inhibition of -0.24%. Work on O=S1(=O)c2ccc(Br)cc2-n2nncc2CN1Cc1cccc(Cl)c1 yielded an inhibition of 0.62%. In the case of O=S1(=O)c2c(cccc2N2CCCCC2)O[C@H](COCc2ccccc2)CN1C1CC1, the inhibition was -0.51%. In the case of CC(C)(C)c1ccc(S(=O)(=O)NCC2CCN(C(=O)C(=O)c3cc4ccccc4o3)CC2)cc1, the inhibition was 1.27%. Cc1ccccc1C(CC(=O)c1cccs1)C(C#N)C#N (stereo unspecified) was tested, and the inhibition was 5.15% (active). In the case of COc1ccccc1C(=O)N/C(=C/c1ccco1)C(=O)Nc1ccc(C(=O)O)cc1, the inhibition was 3.68%. Work on COC(=O)c1c(-c2ccc(OC)cc2)c2c(c3c4ccccc4n(S(=O)(=O)c4ccc(C)cc4)c13)C(=O)N(C)C2 yielded an inhibition of 1.59%. With Cc1cc(C)nc(S/C=C/C(=O)c2ccccc2)n1 the inhibition was 5.17% (active). In the case of CC(=O)N1C[C@@H](CO)[C@@H](N(C)C(=O)C(C)(C)C)C[C@H]1c1ccccc1Br, the inhibition was 0.66%. Molecule CNS(=O)(=O)c1ccc(NC(=O)C2CC(=O)N(c3ccc(Cl)cc3)C2)cc1 (stereo unspecified) has an inhibition of 1.4%. With CCN(CC)c1ccc(/C=N/NC(=O)CNC(=O)c2cccs2)cc1 the inhibition was 4.8% (active). With CCC(=O)Nc1c(S(=O)(=O)c2ccccc2)c2nc3ccccc3nc2n1Cc1ccccc1 the inhibition was 2.69%. Molecule CCOc1ccc(/C=N\NC(=O)c2c(C)nc3cc(C)ccn23)cc1 has an inhibition of 3.14%.

From PubChem BioAssay AID651718 (The Scripps Research Institute Molecular Screening Center, 2012)
